# This is one part of a sample in which the strongest signals are shown more often than they occur.
# B1: Siglec-E (Mus musculus), Q91Y57 (protein)
# chain: MLLLLLLLLLWGIKGVEGQNPQEVFTLNVERKVVVQEGLCVLVPCNFSYLKKRLTDWTDSDPVHGFWYREGTDRRKDSIVATNNPIRKAVKETRNRFFLLGDPWRNDCSLNIREIRKKDAGLYFFRLERGKTKYNYMWDKMTLVVTALTNTPQILLPETLEAGHPSNLTCSVPWDCGWTAPPIFSWTGTSVSFLSTNTTGSSVLTITPQPQDHGTNLTCQVTLPGTNVSTRMTTRLNVSYAPKNLTVTIYQGADSVSTILKNGSSLPISEGQSLRLICSTDSYPPANLSWSWDNLTLCPSKLSKPGLLELFPVHLKHGGVYTCQAQHALGSQHISLSLSPQSSATLSEMMMGTFVGSGVTALLFLSVCILLLAVRSYRRKPARPAVVAPHPDALKVSVSQNPLVESQADDSSEPLPSILEAAPSSTEEEIHYATLSFHEMKPMNLWGQQDTTTEYSEIKFPQRTAWP
# What was measured:
# Assay in all cases: glycan array binding signal (z-score within array); higher = stronger binding
# Settings in all cases: glycan notation: IUPAC condensed, linker removed
# [1] = biological target: Fuc(a1-2)Gal(b1-3)[Fuc(a1-4)]GlcNAc(b1-2)Man(a1-3)[Fuc(a1-2)Gal(b1-3)[Fuc(a1-4)]GlcNAc(b1-2)Man(a1-3)]Man(b1-4)GlcNAc(b1-4)GlcNAc
# Method in brief: (§1)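 Glycan array data were curated from 3228 arrays in the Consortium for Functional Glycomics database and kept only where the protein sequence was available. Glycan names were converted to IUPAC-condensed notation, and columns mapping to the same glycan were averaged. The binding signal is a within-array Z-score, averaged across arrays of the same protein sequence at different concentrations or buffers and across linkers. Negative Z-scores can be read as non-binding.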
# [2] = biological target: Fuc(a1-2)Gal(b1-3)[Fuc(a1-4)]GlcNAc(b1-2)Man(a1-3)[Fuc(a1-2)Gal(b1-3)[Fuc(a1-4)]GlcNAc(b1-2)Man(a1-6)]Man(b1-4)GlcNAc(b1-4)[Fuc(a1-6)]GlcNAc(b1-4)[Fuc(a1-6)]GlcNAc
# Method in brief: as §1
# [3] = biological target: Fuc(a1-2)Gal(b1-4)GlcNAc(b1-2)Man(a1-3)[Fuc(a1-2)Gal(b1-4)GlcNAc(b1-2)Man(a1-6)]Man(b1-4)GlcNAc(b1-4)[Fuc(a1-6)]GlcNAc
# Method in brief: as §1
# [4] = biological target: Fuc(a1-2)[Gal(a1-3)]Gal(b1-3)GalNAc
# Method in brief: as §1
# [5] = biological target: Fuc(a1-2)[Gal(a1-3)]Gal(b1-3)GlcNAc(b1-3)GalNAc
# Method in brief: as §1
# [6] = biological target: Fuc(a1-2)[Gal(a1-3)]Gal(b1-4)GlcNAc(b1-2)Man(a1-3)[Fuc(a1-2)[Gal(a1-3)]Gal(b1-4)GlcNAc(b1-2)Man(a1-6)]Man(b1-4)GlcNAc(b1-4)[Fuc(a1-6)]GlcNAc
# Method in brief: as §1
# [7] = biological target: Fuc(a1-2)[Gal(a1-3)]Gal(b1-4)GlcNAc(b1-3)[Fuc(a1-2)[Gal(a1-3)]Gal(b1-4)GlcNAc(b1-6)]GalNAc
# Method in brief: as §1
# [8] = biological target: Fuc(a1-2)[Gal(a1-3)]Gal(b1-4)[Fuc(a1-3)]GlcNAc
# Method in brief: as §1
# [9] = biological target: Fuc(a1-2)[Gal(a1-3)]Gal(b1-4)[Fuc(a1-3)]GlcNAc(b1-3)GalNAc
# Method in brief: as §1
# [10] = biological target: Fuc(a1-2)[GalNAc(a1-3)]Gal(b1-3)GalNAc(b1-3)Gal(a1-4)Gal(b1-4)Glc
# Method in brief: as §1
# [11] = biological target: Fuc(a1-3)[Gal(b1-4)]GlcNAc(b1-2)Man
# Method in brief: as §1
# [12] = biological target: Fuc(a1-4)GlcNAc
# Method in brief: as §1
# [13] = biological target: Gal(a1-3)Gal(b1-4)[Fuc(a1-3)]GlcNAc
# Method in brief: as §1
# [14] = biological target: Gal(a1-3)Gal(b1-4)[Fuc(a1-3)]GlcNAc(b1-2)Man(a1-3)[Gal(a1-3)Gal(b1-4)[Fuc(a1-3)]GlcNAc(b1-2)Man(a1-6)]Man(b1-4)GlcNAc(b1-4)GlcNAc
# Method in brief: as §1
# [15] = biological target: Gal(a1-3)GalNAc
# Method in brief: as §1
# [16] = biological target: Gal(a1-4)Gal(b1-4)GlcNAc(b1-2)Man(a1-3)[Gal(a1-4)Gal(b1-4)GlcNAc(b1-2)Man(a1-6)]Man(b1-4)GlcNAc(b1-4)GlcNAc
# Method in brief: as §1
# [17] = biological target: Gal(a1-6)Glc
# Method in brief: as §1
# [18] = biological target: Gal(b1-3)GalNAc(a1-3)[Fuc(a1-2)]Gal(b1-4)Glc
# Method in brief: as §1
# [19] = biological target: Gal(b1-3)GlcNAc(b1-2)Man
# Method in brief: as §1
# [20] = biological target: Gal(b1-3)GlcNAc(b1-2)[Gal(b1-3)GlcNAc(b1-6)]Man(a1-6)[Gal(b1-3)GlcNAc(b1-2)Man(a1-3)]Man(b1-4)GlcNAc(b1-4)GlcNAc
# Method in brief: as §1
# [21] = biological target: Gal(b1-4)Gal
# Method in brief: as §1
# [22] = biological target: Gal(b1-4)GalNAc(b1-3)[Fuc(a1-2)]Gal(b1-4)GlcNAc
# Method in brief: as §1
# [23] = biological target: Gal(b1-4)GlcNAc(b1-2)[Gal(b1-4)GlcNAc(b1-4)]Man(a1-3)[Gal(b1-4)GlcNAc(b1-2)[Gal(b1-4)GlcNAc(b1-6)]Man(a1-6)]Man(b1-4)GlcNAc(b1-4)GlcNAc
# Method in brief: as §1
# [24] = biological target: Gal(b1-4)GlcNAc(b1-3)Gal(b1-4)GlcNAc(b1-3)Gal(b1-4)GlcNAc(b1-2)Man(a1-3)[Gal(b1-4)GlcNAc(b1-3)Gal(b1-4)GlcNAc(b1-3)Gal(b1-4)GlcNAc(b1-2)Man(a1-6)]Man(b1-4)GlcNAc(b1-4)[Fuc(a1-6)]GlcNAc
# Method in brief: as §1
# [25] = biological target: Gal(b1-4)GlcNAc(b1-3)Gal(b1-4)GlcNAc(b1-3)[Gal(b1-4)GlcNAc(b1-3)Gal(b1-4)GlcNAc(b1-6)]GalNAc
# Method in brief: as §1
# [26] = biological target: Gal3S(b1-4)[Fuc(a1-3)]Glc6S
# Method in brief: as §1
# [27] = biological target: Gal3S4S(b1-4)GlcNAc
# Method in brief: as §1
# [28] = biological target: GalNAc(b1-4)Gal(b1-4)Glc
# Method in brief: as §1
# [29] = biological target: GalNAc4S6S(b1-4)GlcNAc
# Method in brief: as §1
# [30] = biological target: Glc(a1-6)Glc(a1-6)Glc(a1-6)Glc
# Method in brief: as §1
# [31] = biological target: Glc(b1-4)Glc
# Method in brief: as §1
# [32] = biological target: GlcNAc(a1-4)Gal(b1-4)GlcNAc
# Method in brief: as §1
# [33] = biological target: GlcNAc(b1-2)Gal(b1-3)GalNAc
# Method in brief: as §1
# [34] = biological target: GlcNAc(b1-2)Man(a1-3)[GlcNAc(b1-2)Man(a1-6)]Man(b1-4)GlcNAc(b1-4)GlcNAc
# Method in brief: as §1
# [35] = biological target: GlcNAc(b1-3)Gal(b1-4)GlcNAc(b1-3)Gal(b1-4)GlcNAc(b1-2)[GlcNAc(b1-3)Gal(b1-4)GlcNAc(b1-3)Gal(b1-4)GlcNAc(b1-6)]Man(a1-6)[GlcNAc(b1-3)Gal(b1-4)GlcNAc(b1-3)Gal(b1-4)GlcNAc(b1-2)Man(a1-3)]Man(b1-4)GlcNAc(b1-4)[Fuc(a1-6)]GlcNAc
# Method in brief: as §1
# [36] = biological target: GlcNAc(b1-3)[GlcNAc(b1-6)]GalNAc
# Method in brief: as §1
# [37] = biological target: Man(a1-2)Man(a1-3)[Man(a1-6)]Man(a1-6)[Man(a1-2)Man(a1-3)]Man(b1-4)GlcNAc(b1-4)GlcNAc
# Method in brief: as §1
# [38] = biological target: MurNAc(b1-4)GlcNAc
# Method in brief: as §1
# [39] = biological target: Neu5Ac(a2-3)Gal
# Method in brief: as §1
# [40] = biological target: Neu5Ac(a2-3)Gal(b1-3)GalNAc(b1-4)[Neu5Ac(a2-8)Neu5Ac(a2-3)]Gal(b1-4)Glc
# Method in brief: as §1
# [41] = biological target: Neu5Ac(a2-3)Gal(b1-3)GlcNAc(b1-2)Man(a1-3)[Neu5Ac(a2-3)Gal(b1-3)GlcNAc(b1-2)Man(a1-6)]Man(b1-4)GlcNAc(b1-4)GlcNAc
# Method in brief: as §1
# [42] = biological target: Neu5Ac(a2-3)Gal(b1-3)GlcNAc(b1-3)GalNAc
# Method in brief: as §1
# [43] = biological target: Neu5Ac(a2-3)Gal(b1-3)[Fuc(a1-4)]GlcNAc(b1-3)Gal(b1-4)[Fuc(a1-3)]GlcNAc
# Method in brief: as §1
# [44] = biological target: Neu5Ac(a2-3)Gal(b1-4)Glc
# Method in brief: as §1
# [45] = biological target: Neu5Ac(a2-3)Gal(b1-4)GlcNAc(b1-3)Gal(b1-4)GlcNAc(b1-3)[Neu5Ac(a2-3)Gal(b1-4)GlcNAc(b1-3)Gal(b1-4)GlcNAc(b1-6)]GalNAc
# Method in brief: as §1
# [46] = biological target: Neu5Ac(a2-3)Gal(b1-4)[Fuc(a1-3)]GlcNAc(b1-3)Gal(b1-4)[Fuc(a1-3)]GlcNAc(b1-3)Gal(b1-4)[Fuc(a1-3)]GlcNAc
# Method in brief: as §1
# [47] = biological target: Neu5Ac(a2-3)Gal6S(b1-4)GlcNAc
# Method in brief: as §1
# [48] = biological target: Neu5Ac(a2-3)[GalNAc(b1-4)]Gal(b1-4)Glc
# Method in brief: as §1
# [49] = biological target: Neu5Ac(a2-3)[GalNAc(b1-4)]Gal(b1-4)GlcNAc(b1-3)GalNAc
# Method in brief: as §1
# [50] = biological target: Neu5Ac(a2-6)Gal(b1-4)GlcNAc(b1-2)Man(a1-3)Man(b1-4)GlcNAc(b1-4)GlcNAc
# Method in brief: as §1
# [51] = biological target: Neu5Ac(a2-6)GalNAc
# Method in brief: as §1
# [52] = biological target: Neu5Ac(a2-8)Neu5Ac(a2-3)Gal(b1-3)GalNAc(b1-4)[Neu5Ac(a2-8)Neu5Ac(a2-3)]Gal(b1-4)Glc
# Method in brief: as §1
# [53] = biological target: Neu5Gc(a2-3)Gal(b1-3)[Fuc(a1-4)]GlcNAc
# Method in brief: as §1
binder,measurement,setting,value
B1,glycan array binding signal (z-score),[1],3.48
same,glycan array binding signal (z-score),[2],0.284
same,glycan array binding signal (z-score),[3],3.46
same,glycan array binding signal (z-score),[4],0.178
same,glycan array binding signal (z-score),[5],5.32
same,glycan array binding signal (z-score),[6],3.5
same,glycan array binding signal (z-score),[7],5.58
same,glycan array binding signal (z-score),[8],0.611
same,glycan array binding signal (z-score),[9],-0.176
same,glycan array binding signal (z-score),[10],-0.363
same,glycan array binding signal (z-score),[11],-0.35
same,glycan array binding signal (z-score),[12],4.01
same,glycan array binding signal (z-score),[13],-0.381
same,glycan array binding signal (z-score),[14],6.54
same,glycan array binding signal (z-score),[15],-0.309
same,glycan array binding signal (z-score),[16],4.23
same,glycan array binding signal (z-score),[17],0.863
same,glycan array binding signal (z-score),[18],-0.496
same,glycan array binding signal (z-score),[19],-0.592
same,glycan array binding signal (z-score),[20],1.66
same,glycan array binding signal (z-score),[21],3.25
same,glycan array binding signal (z-score),[22],-0.625
same,glycan array binding signal (z-score),[23],-0.667
same,glycan array binding signal (z-score),[24],-0.527
same,glycan array binding signal (z-score),[25],-0.06
same,glycan array binding signal (z-score),[26],0.707
same,glycan array binding signal (z-score),[27],-0.239
same,glycan array binding signal (z-score),[28],4.05
same,glycan array binding signal (z-score),[29],-0.147
same,glycan array binding signal (z-score),[30],1.1
same,glycan array binding signal (z-score),[31],-0.196
same,glycan array binding signal (z-score),[32],-0.41
same,glycan array binding signal (z-score),[33],-0.364
same,glycan array binding signal (z-score),[34],-0.12
same,glycan array binding signal (z-score),[35],-0.336
same,glycan array binding signal (z-score),[36],-0.05
same,glycan array binding signal (z-score),[37],-0.61
same,glycan array binding signal (z-score),[38],-0.464
same,glycan array binding signal (z-score),[39],-0.19
same,glycan array binding signal (z-score),[40],0.68
same,glycan array binding signal (z-score),[41],6.41
same,glycan array binding signal (z-score),[42],-0.226
same,glycan array binding signal (z-score),[43],-0.475
same,glycan array binding signal (z-score),[44],3.95
same,glycan array binding signal (z-score),[45],-0.335
same,glycan array binding signal (z-score),[46],-0.568
same,glycan array binding signal (z-score),[47],-0.532
same,glycan array binding signal (z-score),[48],-0.34
same,glycan array binding signal (z-score),[49],-0.355
same,glycan array binding signal (z-score),[50],-0.181
same,glycan array binding signal (z-score),[51],-0.32
same,glycan array binding signal (z-score),[52],0.342
same,glycan array binding signal (z-score),[53],0.48

# Reference: the supplement of paper PMC8728848
